Compounds with a hit are over-represented: about 11% of the library has one in this group of screens.
IMPase Li inh: membrane-permeable IMPase blocker, potentiated with lithium. CHO-M1 cells, IP1 TR-FRET (IP-One), carbachol + lithium. Potency, µM (series often up to 59.4 µM), for the others: at the highest dose activity, negative = IMPase inhibition, actives largely listed as inhibitors. hit rate 0.35% among 210,000. AID 1457; active = well fitted inhibition curve with a large enough effect; inconclusive = small, poorly fitted or top-dose-only effect; inactive = no such curve, though single readings can be large or run the other way;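 also: IP1 builds up when IMPase is blocked and the TR-FRET signal falls; potency is read from the fitted curve at half-maximal effect; plate controls were basal vehicle for no effect and high inhibitor control for full effect; nearly all actives have a fitted effect of over 50% in size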
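Concentration–response in CHO-M1 cells, lithium-potentiated; 30 min at 37C. IP1 detected by competitive TR-FRET after 10 min lysis at RT. Hill-fitted AC50.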
HPGD block: blocks human HPGD enzyme activity; Potency, µM, inactives show top-dose activity change, negative = inhibition, actives largely listed as inhibitors; P15428; hit rate 4.3% among 150,000; purified HPGD, NADH fluorescence kinetic, PGE2 substrate; also: potency is read from the fitted curve at half-maximal effect
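NADH formation kinetics: reaction with 30 uM PGE2 and 1 mM NAD+ (final), 20 nM enzyme, Tris-HCl pH 8 with Tween 20, after 15 min compound preincubation at room temperature. Fluorescence change, last versus first of five reads.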
IMPase inh: IMPase inhibition in cells | P97697 | CHO-M1 cells, IP1 accumulation, HTRF TR-FRET ratio | inhibition (IP1 accumulation), % at 46.1 µM | 120,000 tested, under 10 active; active = well fitted curve in the direction sought with a large enough effect in the signal ratio, not every such curve was filed as active; inconclusive = small, poorly fitted or top-dose-only effect, or a change in a side signal; inactive = no such curve, though single readings can be large or run the other way; the % refers to the signal ratio;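 also: cells stimulated with carbachol in lithium chloride buffer; plate controls were DMSO basal wells for no effect and reference inhibitor wells for full effect; higher means more IMPase inhibition seen as more IP1 and lower FRET ratio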
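Carbachol-driven Gq signalling in CHO-M1 cells (2000/well) generates IP1. Compounds that block IMPase raise IP1 and so reduce the FRET signal from Eu-anti-IP1 and d2-IP1 after a 10 min room-temperature lysis.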
ALDH1A1 inh: ALDH1A1 (human) enzyme inhibition | Potency, µM (series often up to 75.3 µM), for inactives: top-dose activity, negative = inhibition, usual class: inhibitors | hit rate 7.3% among 220,000 | P00352 | Purified ALDH1A1, NADH fluorescence, propionaldehyde substrate;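 also: potency is read from the fitted curve at half-maximal effect; plate controls were no enzyme wells and a reference inhibitor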
Target sequence (P00352 whole entry, looked up): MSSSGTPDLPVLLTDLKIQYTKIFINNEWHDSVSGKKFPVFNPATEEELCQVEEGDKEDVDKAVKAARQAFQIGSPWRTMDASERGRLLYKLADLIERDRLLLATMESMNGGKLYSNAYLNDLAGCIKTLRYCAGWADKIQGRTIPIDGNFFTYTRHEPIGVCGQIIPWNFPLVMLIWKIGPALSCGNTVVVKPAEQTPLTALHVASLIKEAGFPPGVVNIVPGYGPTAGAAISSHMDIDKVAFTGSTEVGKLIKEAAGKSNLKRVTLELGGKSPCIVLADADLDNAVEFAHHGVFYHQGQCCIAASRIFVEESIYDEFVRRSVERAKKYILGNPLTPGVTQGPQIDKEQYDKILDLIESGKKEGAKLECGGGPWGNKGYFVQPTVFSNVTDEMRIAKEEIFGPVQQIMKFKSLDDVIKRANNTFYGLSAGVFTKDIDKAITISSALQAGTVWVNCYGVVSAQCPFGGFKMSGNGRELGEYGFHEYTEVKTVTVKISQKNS
PNC inhibitor: inhibitors of perinucleolar compartment assembly. PC3M PTB-GFP, PNC prevalence imaging, 16 h; active compounds read low. activity change (PNC), negative = inhibition, % at 10 µM. hit rate 3.1% among 140,000;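 active = readout at or below -70, meaning at least 70% loss of cells showing the perinucleolar compartment, a nuclear body marking cancer cells; inconclusive = readout between -30 and a set limit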;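 also: plate controls were DMSO wells for no effect and camptothecin positive control wells for full effect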
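Read-out is percentage of cells bearing a perinucleolar compartment, from automated 20x imaging of fixed, Hoechst-stained PC3M PTB-GFP cells. Cells were seeded 4 h, then exposed 16 h to compound (23 nl of library stock) in duplicate plates.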
The depositor's hits bear a star; ? = inconclusive; . = not tested or not shown; [ ] = remark or other dose. Unless noted, calls follow the shape of the dose curve; as a rule, active = well fitted inhibition curve with a large enough effect (not every such curve was filed as active); inconclusive = small, poorly fitted or top-dose-only effect, or another doubt; inactive = no such curve, though single readings can be large or run the other way. Unless noted, % is scaled to controls: 0 for no effect and ±100 for the full control effect.

SMILES | IMPase Li inh | HPGD block | IMPase inh | ALDH1A1 inh | PNC inhibitor
C1=C(CN2CCOCC2)COc2c1cccc2OC[C@@H]1CNCCO1 | 13% | -6% | 0 | 8% | .
CSc1nnc2c(n1)OC(C1CC=C(C)CC1)Nc1ccccc1-2 (configuration not stated) | 4%[38.3 µM] | -12% | 7 | 0% | 20
COc1ccccc1-n1c(SCC(=O)N2CCCCC2)nc2cccnc21 | -8%[38.3 µM] | ? | -1 | ? | 22
S=C(Nc1cccc(Cl)c1)NC1CCCCC1 | -6%[38.3 µM] | -16% | 2 | 3% | 72
O=C(c1ccccc1)[C@@H]1O[C@H]1c1ccc(-c2ccccc2)cc1 | 11% | ? | 1 | -29% | .
CCCCOc1ccc(C2c3c(oc4ccc(C)cc4c3=O)C(=O)N2CCCN(C)C)cc1OCC (configuration not stated) | . | . | -1 | . | .
Cn1c(=O)c2c(nc(N3CCCCCC3)n2CC(O)COc2ccccc2)n(C)c1=O (configuration not stated) | -1%[38.3 µM] | -9% | 2 | 1.6µM* | 35
Cc1nnc2c(NC3CCCC3)nc3ccccc3n12 | -2% | . | . | ? | .
COc1ccc(C(C)=O)cc1COC(=O)c1cccc(N(C)C)c1 | 5%[38.3 µM] | ? | 11 | ? | ?
CCc1cccc2nc3c(c([Si](C)(C)C)c12)Cn1c-3cccc1=O | -4% | ? | . | ? | .
COC(=O)/C=C1\S/C(=N/N=C/c2ccco2)NC1=O | -2% | . | . | -9% | .
CNc1ccccc(-c2ccc3cc4c(cc3n2)OCO4)c1=O | 8% | -3% | . | ? | -109*
C/C(=N\NC(=O)C1(C)CC1(Br)Br)c1ccc([N+](=O)[O-])cc1 (configuration not stated) | 6% | . | . | -3% | .
CCOC(=O)c1sc(-c2ccc(C)cc2)c(C#N)c1C | 1% | ? | . | ? | -21
COc1cccc(C(=O)Oc2ccc(N3C(=O)CCC3=O)c(C)c2)c1 | 3% | . | . | -6% | .
O=C(c1cc(C(F)(F)F)cc(C(F)(F)F)c1)N1CCC[C@@]2(CCN(Cc3ccccc3)C2)C1 | 19% | -6% | . | 2% | .
COc1ccc(C(=O)NCc2ccc3[nH]c(C)cc3c2)cc1OC | 0% | . | . | 20µM* | .
Cc1c(Br)c([N+](=O)[O-])nn1CCCC(=O)Nc1sc2c(c1C#N)CCC2 | 5% | 13µM* | . | 10µM* | ?
CCOC(=O)c1ccc(N2CSC3=C(C#N)C(c4cccs4)CC(=O)N3C2)cc1 (configuration not stated) | 8%[38.3 µM] | -7% | -1 | 22µM* | -10
O=C(NC1CCS(=O)(=O)C1)c1cccc(S(=O)(=O)N2CCCCC2)c1 (configuration not stated) | -2%[38.3 µM] | 0% | -5 | 3% | ?
Cc1cc(-c2ccccc2)n(-c2ccc(C(N)=O)cc2)n1 | 8% | 32µM* | -3 | ? | -17
CC(C)c1c(O)nc(SCCN(C)C)[nH]c1=O | 1%[38.3 µM] | -5% | 5 | -6% | -87*
COc1ccc(-c2nnc(SCc3ccccc3)n2N)cc1 | -3%[38.3 µM] | -16% | -7 | 13% | -108*
COc1ccc2ccccc2c1/C=N/NC(=O)c1cccc(Br)c1 | 1% | -17% | . | -3% | -17
Cc1ccc(C(O)C2=CCCC2=O)cc1 (configuration not stated) | 7% | -4% | . | -6% | .
SMILES | IMPase Li inh | HPGD block | IMPase inh | ALDH1A1 inh | PNC inhibitor
O=C1C2C3C=CC(CNS(=O)(=O)c4ccccc4)(O3)C2C(=O)N1c1ccc(Cl)cc1 (configuration not stated) | 5% | 22µM* | . | 0.63µM* | -19
Cc1cc2nc(-c3ccc(SCC(=O)N4CCOCC4)nc3)[nH]c2cc1C | ? | ? | -2 | ? | -89*
COC(=O)c1ccccc1COn1c(=O)c(C)[n+]([O-])c2ccccc21 | 19%[38.3 µM] | -4% | -2 | 22µM* | -22
COc1ccc2c3c(cccc13)C(=O)N(O)C2=O | -6% | -15% | . | ? | -3
Cc1ccc(S(=O)(=O)Cc2ccc(C(=O)O)o2)cc1 | 14%[38.3 µM] | -23% | 3 | 8.9µM* | -27
C=CCn1cnc2scc(-c3ccc(C)cc3)c2c1=O | 0%[38.3 µM] | -3% | 0 | 7% | 39

Screening results deposited in PubChem by National Center for Advancing Translational Sciences (NCATS).
